Values joined by “and” are separate entries in the source; they are usually repeats but may differ in a detail not shown here. Identical values can stand only once. Compounds without any hit were thinned out: in the full panel of roughly 79,000, 15% have a hit. Active and inactive are the calls of the source. Rule as the data show it: active = growth inhibition above about 70%; inactive = the rest.
Tests used:
[1] = NCI Yeast Anticancer Drug Screen. Data for the rad52 strain (AID 147);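 also: 0% = growth of vehicle-treated control cultures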; details: S. cerevisiae rad52 mutant growth inhibition, hits give high values
In short: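 Growth of repair-deficient yeast cells was compared between compound-treated and vehicle-treated cultures to give percent inhibition.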

[2] = NCI Yeast Anticancer Drug Screen. Data for the wt1 strain (AID 149);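 also: 0% = growth of vehicle-treated wt1 cultures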; details: S. cerevisiae wt1 strain (SPY 50644) growth inhibition, hits give high values
In short: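 wt1 strain grown with compound or vehicle; inhibition taken from the growth difference.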

[3] = NCI Yeast Anticancer Drug Screen. Data for the rad50EPP+ strain (AID 151);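 also: 0% = growth of vehicle-treated control cultures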; details: S. cerevisiae rad50 mutant strain, hits give high values
In short: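 Measured: growth inhibition of rad50EPP+ yeast. Reference: vehicle-treated controls. Screen uses strains with defined genetic alterations in DNA damage repair or cell cycle control.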

[4] = NCI Yeast Anticancer Drug Screen. Data for the rad50 strain (AID 155);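 also: 0% = growth of vehicle-only cultures of the same strain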; details: S. cerevisiae rad50 strain growth inhibition, hits give high values
In short: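 DNA repair mutant yeast, compound exposure, growth read-out; inhibition is taken relative to vehicle.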

[5] = NCI Yeast Anticancer Drug Screen. Data for the mec2-1 strain (AID 157); details: S. cerevisiae mec2-1 strain, hits give high values
In short: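 Compounds were applied to mec2-1 yeast cells. Their growth was then compared with that of vehicle-treated cultures to give growth inhibition.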

[6] = NCI Yeast Anticancer Drug Screen. Data for the rad14 strain (AID 159);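 also: 0% = growth of vehicle-treated control cultures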; details: S. cerevisiae rad14 strain growth inhibition, hits give high values
In short: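 DNA repair-defective yeast, compound-exposed; % growth inhibition derived by comparison with vehicle-treated controls.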

[7] = NCI Yeast Anticancer Drug Screen. Data for the sgs1 mgt1 strain (AID 161);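 also: 0% = growth of cultures given vehicle only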; details: S. cerevisiae sgs1 mgt1 strain, hits give high values
In short: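 Yeast cells carrying a defined DNA-repair defect were exposed to test compounds. Growth inhibition was measured relative to vehicle-treated controls.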

[8] = NCI Yeast Anticancer Drug Screen. Data for the CLN2oe strain (AID 163);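 also: 0% = growth of vehicle-only control cultures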; details: S. cerevisiae CLN2oe strain, hits give high values
In short: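 Cells of an engineered yeast line with disturbed cell-cycle regulation are treated with compound. Inhibition of growth is then calculated relative to the vehicle-treated reference.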

[9] = NCI Yeast Anticancer Drug Screen. Data for the cln2 rad14 strain (AID 165);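 also: 0% = growth equal to vehicle treated cultures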; details: S. cerevisiae cln2 rad14 strain, hits give high values
In short: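 Strain: cln2 rad14 yeast, altered in cell cycle control and DNA damage repair. Read-out: growth inhibition vs vehicle.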

[10] = NCI Yeast Anticancer Drug Screen. Data for the bub3 strain (AID 167); details: S. cerevisiae bub3 mutant strain, hits give high values
In short: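 In this screen, a yeast mutant lacking normal mitotic checkpoint function is challenged with compound. Relative growth versus vehicle gives the inhibition value.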

[11] = NCI Yeast Anticancer Drug Screen. Data for the wt2 strain (AID 169);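 also: 0% = growth of vehicle-treated yeast cultures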; details: S. cerevisiae wt2 strain growth inhibition, hits give high values
In short: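 Growth of compound-treated yeast is measured and expressed as inhibition relative to vehicle-only controls.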

[12] = NCI Yeast Anticancer Drug Screen. Data for the sgs1 strain (AID 173);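 also: 0% = growth of vehicle-only control cultures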; details: S. cerevisiae sgs1 mutant, hits give high values
In short: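 Strain with an altered DNA repair or cell cycle pathway exposed to compound. Growth then measured. Value = inhibition versus vehicle control.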

[13] = NCI Yeast Anticancer Drug Screen. Data for the mlh1 rad18 strain (AID 175); details: S. cerevisiae mlh1 rad18 strain growth inhibition, hits give high values
In short: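 A repair-deficient yeast strain is exposed to test compound, and growth is scored relative to vehicle-treated controls.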

[14] = NCI Yeast Anticancer Drug Screen. Data for the rad18 strain (AID 177); details: S. cerevisiae rad18 mutant growth inhibition, hits give high values
In short: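 DNA-repair-defective yeast; compound treatment; growth inhibition scored against vehicle.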

[15] = NCI Yeast Anticancer Drug Screen. Data for the mlh1 strain (AID 171);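 also: 0% = growth of vehicle-treated control cultures of the same strain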; details: S. cerevisiae mlh1 strain growth inhibition, hits give high values
In short: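 Test agents were incubated with yeast bearing a defined DNA damage repair or cell cycle control alteration; values are growth inhibition normalised to vehicle-treated cultures.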

[16] = at 5.0 µM (retest, dose inferred, filed as 0.5)
[17] = at 50.0 µM (retest, dose inferred, filed as 5.0)

Measured: growth inhibition

CC(=O)C1=C(O)C2(C)c3c(O)c(C)c(O)c(C(C)=O)c3OC2(Sc2ccccc2)CC1=O (stereo not drawn)
inactive: [1]; at 1.2 µM 24% | [1]; at 3.7 µM 43% | [1]; at 11.0 µM 54% | [1]; at 33.0 µM 58% | [2]; at 1.2 µM 21% | [2]; at 3.7 µM 51% | [2]; at 11.0 µM 55% | [2]; at 33.0 µM 66% | [3]; at 1.2 µM 23% | [3]; at 3.7 µM 18% | [3]; at 11.0 µM 30% | [3]; at 33.0 µM 33% | [3]; at 100.0 µM 52% | [4]; at 1.2 µM 20% | [4]; at 3.7 µM 20% | [4]; [16] -15% | [4]; at 11.0 µM 36% | [4]; at 33.0 µM 53% | [4]; at 50.0 µM 63% and 7.1% | [5]; at 1.2 µM 4% | [5]; at 3.7 µM 24% | [5]; [16] 22% | [5]; at 11.0 µM 43% | [5]; at 33.0 µM 54% | [5]; at 50.0 µM 68.6% and -7.9% | [6]; at 1.2 µM 0% | [6]; at 3.7 µM 5% | [6]; at 11.0 µM 17% | [6]; at 33.0 µM 30% | [7]; [16] 9% | [7]; at 50.0 µM 48.1% and 0.4% | [8]; at 1.2 µM -1% | [8]; at 3.7 µM 34% | [8]; at 11.0 µM 44% | [8]; at 33.0 µM 52% | [9]; [16] 50% | [9]; at 50.0 µM 68.8% and 4.6% | [10]; at 1.2 µM 12% | [10]; at 3.7 µM 40% | [10]; [16] 36% | [10]; at 11.0 µM 42% | [10]; at 33.0 µM 51% | [10]; at 50.0 µM 59.5% and -0.65% | [11]; at 1.2 µM 10% | [11]; at 3.7 µM 34% | [11]; at 11.0 µM 41% | [11]; at 33.0 µM 54% | [12]; at 1.2 µM 20% | [12]; at 3.7 µM 35% | [12]; at 11.0 µM 48% | [12]; at 33.0 µM 55% | [13]; [16] 14% | [13]; at 50.0 µM 61.6% and 6.3% | [14]; at 1.2 µM 18% | [14]; at 3.7 µM 39% | [14]; at 11.0 µM 31% | [14]; at 33.0 µM 47%
active: [1]; at 100.0 µM 86% | [2]; at 100.0 µM 89% | [4]; [17] 85% | [4]; at 100.0 µM 83% | [5]; [17] 93% | [5]; at 100.0 µM 84% | [6]; at 100.0 µM 85% | [7]; [17] 91% | [8]; at 100.0 µM 85% | [9]; [17] 94% | [10]; [17] 91% | [10]; at 100.0 µM 86% | [11]; at 100.0 µM 89% | [12]; at 100.0 µM 85% | [13]; [17] 89% | [14]; at 100.0 µM 82%

COc1ccc(/C=C(\NC(=O)c2ccccc2)C(=O)NN(C)c2ccnc3cc(Cl)ccc23)cc1OC
inactive: [1]; at 1.2 µM 3% | [1]; at 3.7 µM 1% | [1]; at 11.0 µM 12% | [1]; at 33.0 µM 5% | [1]; at 100.0 µM 27% | [2]; at 1.2 µM -41% | [2]; at 3.7 µM 0% | [2]; at 11.0 µM 3% | [2]; at 33.0 µM 11% | [2]; at 100.0 µM 15% | [3]; at 1.2 µM 4% | [3]; at 3.7 µM 20% | [4]; at 1.2 µM -1% | [4]; at 3.7 µM 7% | [4]; [16] 0% | [4]; at 11.0 µM 19% | [4]; at 33.0 µM 30% | [4]; [17] 30% | [4]; at 100.0 µM 36% | [5]; at 1.2 µM -2% | [5]; at 3.7 µM -3% | [5]; [16] -12% | [5]; at 11.0 µM 0% | [5]; at 33.0 µM 11% | [5]; [17] -14% | [5]; at 50.0 µM 28.6% | [5]; at 100.0 µM 10% | [6]; at 1.2 µM 2% | [6]; at 3.7 µM 5% | [6]; at 11.0 µM 8% | [6]; at 33.0 µM 8% | [6]; at 100.0 µM 6% | [7]; [16] -6% | [7]; [17] -6% | [8]; at 1.2 µM -2% | [8]; at 3.7 µM 6% | [8]; at 11.0 µM 38% | [8]; at 33.0 µM 48% | [8]; at 100.0 µM 58% | [10]; at 1.2 µM -4% | [10]; at 3.7 µM -4% | [10]; [16] 9% | [10]; at 11.0 µM 22% | [10]; at 33.0 µM 32% | [10]; [17] 49% | [10]; at 100.0 µM 50% | [11]; at 1.2 µM -1% | [11]; at 3.7 µM 4% | [11]; at 11.0 µM 31% | [11]; at 33.0 µM 36% | [11]; at 100.0 µM 27% | [15]; at 1.2 µM -2% | [15]; at 3.7 µM 1% | [15]; at 11.0 µM 6% | [15]; at 33.0 µM 15% | [15]; at 100.0 µM 25% | [12]; at 1.2 µM 0% | [12]; at 3.7 µM 3% | [12]; at 11.0 µM 7% | [12]; at 33.0 µM 21% | [12]; at 100.0 µM 31% | [13]; [16] 0% | [13]; [17] 1% | [14]; at 1.2 µM 2% | [14]; at 3.7 µM 5% | [14]; at 11.0 µM 11% | [14]; at 33.0 µM 41% | [14]; at 100.0 µM 50%
active: [3]; at 11.0 µM 78% | [3]; at 33.0 µM 90% | [3]; at 100.0 µM 78% | [4]; at 50.0 µM 86.5% | [7]; at 50.0 µM 73.1% | [10]; at 50.0 µM 90.2% | [13]; at 50.0 µM 87.1%
